# In PubChem BioAssay AID382 (SGCOxCompounds, 2006):
# Active and inactive are the calls of the source. How the calls were made is not given here.
# Target: Dual specificity protein kinase CLK1 (Homo sapiens) (UniProt P49759)
# Assay: ligand-induced CLK1 melting temperature shift – biophysical, recombinant human kinase, DSF (AID 382)
# Conditions: Recombinant CLK1, thermal shift (DSF), at 10 µM, protein 2 µM, buffer 10 mM HEPES, NaCl 150 mM, hits give high values
# Dual specificity protein kinase CLK1 (Homo sapiens), sequence (P49759 whole entry, looked up): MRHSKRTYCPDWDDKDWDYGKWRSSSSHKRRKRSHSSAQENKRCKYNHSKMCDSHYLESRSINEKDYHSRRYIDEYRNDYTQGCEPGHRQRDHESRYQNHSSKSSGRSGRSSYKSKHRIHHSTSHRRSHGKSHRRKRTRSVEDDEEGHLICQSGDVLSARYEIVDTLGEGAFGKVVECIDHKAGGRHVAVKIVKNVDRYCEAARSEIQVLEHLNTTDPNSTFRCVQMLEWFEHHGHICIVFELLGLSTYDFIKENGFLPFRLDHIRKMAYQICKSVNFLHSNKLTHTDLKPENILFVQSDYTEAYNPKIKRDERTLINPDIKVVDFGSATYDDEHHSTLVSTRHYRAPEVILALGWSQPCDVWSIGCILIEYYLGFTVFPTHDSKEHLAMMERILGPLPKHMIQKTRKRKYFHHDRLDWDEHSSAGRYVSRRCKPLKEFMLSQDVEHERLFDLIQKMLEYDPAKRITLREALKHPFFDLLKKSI
row,Compound,Tm shift
1,O=C1Nc2ccccc2/C1=C\c1cnc[nH]1,3.76 Celsius (active)
2,O=C1NC(=O)c2c1c1c3ccccc3n3c1c1c2c2ccccc2n1[C@@H]1CCC3O1,6.44 Celsius (active)
3,CCn1cnc2c(Nc3cccc(Cl)c3)nc(N[C@@H]3CCCC[C@@H]3N)nc21,6.54 Celsius (active)
4,COc1ccc2c(c1)/C(=C/c1cnc[nH]1)C(=O)N2,3.63 Celsius (active)
